In PubChem BioAssay AID1159506 (National Center for Advancing Translational Sciences (NCATS), 2015):
Whole data set: some 59,000 sequences, median the read-out near -0.00055, cut for the lowest 2% near -2. Many of the other results were omitted from the sample, so the lowest values are more common in it than they were.

Experiment: Identification of proteins required for the processing of the EWS-FLI1 nascent transcript;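 also: robust z of luciferase light less the median z of siRNAs with the same seed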
Details: TC32 Ewing sarcoma NR0B1-luc vs CMV-luc (EWS-FLI1 target promoter against control promoter), 48 h; screened at 20 nM (by protocol)
Method in brief: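 Three siRNAs per gene, each in a separate well at 20 nM, were transfected into TC32 cells bearing either reporter construct. Luminescence was measured two days on, and per-gene comparison relied on seed-corrected Z values.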
For UAUUCGUCAGCUCAAACUC against IQCH, the seed-corrected z-score was -1.02.
In the case of AAAACACGUCGAAAUCUCC against RPL39, the seed-corrected z-score is reported as 0.834.
With UUCAAGUUUGUUCUCAGAC against GOLGA6L7P the seed-corrected z-score was -0.298.
With UGACUUGACUCCGAUCUGC against AP2A1 the seed-corrected z-score was -0.384.
Sequence ACAGUGGAAACCUCACUUC against FOXP3 has a seed-corrected z-score of 0.0552.
Work on UGAACCACCAGGGUAUACG against CDH1 yielded a seed-corrected z-score of 1.03.
Work on AACUCCGUCAGUUCCUUCC against FAM167A yielded a seed-corrected z-score of 0.463.
In the case of UUCUCAAACACCUUCUUCC against QTRT1, the seed-corrected z-score is reported as -0.0367.
UCAUGGGACGGCAUAACUG against SPDYE3 showed a seed-corrected z-score of -0.601.
For AUAUUGUUUAGCUCCACGG against MASP1, the seed-corrected z-score was 0.285.
With AACUGUUCCAUCGACUUGG against RASAL1 the seed-corrected z-score was -0.492.
Sequence UAAGUAGGCACAACACUCA against DEXI has a seed-corrected z-score of 0.701.
For AAUGCAACCACAGCUAUCC against THNSL1, the seed-corrected z-score was 0.294.
UUCUGACUGAGAGCUAUGG against BNIP3L showed a seed-corrected z-score of -0.338.
With UACGAUUCUUGAGUGGAAG against BACH1 the seed-corrected z-score was 0.239.
UGACGUACAGCAUUGACAG against PHLPP2 showed a seed-corrected z-score of 0.366.
For UCAGUAAUCAGCUUGAAUU against RPS3A, the seed-corrected z-score was 2.45.
In the case of AAGUUGAAGAUAAGAGUCC against C11orf63, the seed-corrected z-score is reported as -0.178.
With UUCCAGUUGAGUGGUGUCC against SLA2 the seed-corrected z-score was -2.67.
With AGUCGAAUAACAUAUAUCC against NBPF14 the seed-corrected z-score was -2.13.
In the case of UUGGGUGCGAUCUGCAGAC against LINC00304, the seed-corrected z-score is reported as -0.536.
UUCAUCAUCGAGGUCAUCC against DPF2 gave a seed-corrected z-score of -3.12.
UAUGAGUGCUCCACGAUGC against APOL3 showed a seed-corrected z-score of 0.115.
In the case of UAAUGUACUCGUCACACCU against BICD2, the seed-corrected z-score is reported as -2.89.
With UUUCUGUAGGCUUUUCUGG against DPCR1 the seed-corrected z-score was -0.53.
Sequence UUCGUUAUCUAUUUCCACC against CASC5 has a seed-corrected z-score of -1.38.
ACUGGAGAUAGUGCUGUUG against SUN2 gave a seed-corrected z-score of -4.61.
UAAGGCCCAAAUUUGUCUC against HSF4 gave a seed-corrected z-score of -0.0642.
UUGGUAUCAAGGUCUACAC against DENND4B showed a seed-corrected z-score of -0.319.
UCUGUCUUCCCAUAGGAUG against LOC440040 showed a seed-corrected z-score of -2.05.
In the case of AAACCUAAAAAUGCACUCC against MAGEE1, the seed-corrected z-score is reported as 0.116.
With UGAUUUUCUGCACAAGUCC against NELL2 the seed-corrected z-score was 0.658.
UCUGGUUCUUGUGCUCUUC against INO80B showed a seed-corrected z-score of -2.05.
Work on AUCGUGCUCGCUUGGAUCC against LOC729083 yielded a seed-corrected z-score of -0.203.
With UUUAUAUCCAUAUCCUUUC against PPIC the seed-corrected z-score was 0.0569.
Work on AUGACUUUAGGUCGCAUCG against FBXL12 yielded a seed-corrected z-score of -13.4.
UGAGGCUCCAGUUUCAGGC against SLC3A2 gave a seed-corrected z-score of 1.53.
Sequence UGGUUGUACGCGAUGUCCG against FZD1 has a seed-corrected z-score of -3.54.
UGAUCUAUCUUAGUCGCUC against POLQ showed a seed-corrected z-score of -0.0262.
For UUCUUUCUGAGUCUGGUUA against RPL35, the seed-corrected z-score was -3.01.
For UGAUGCACCAUCACAGUCU against SUSD6, the seed-corrected z-score was 0.212.
Sequence UUGGUUAUCCUCUAUACCC against MTERF3 has a seed-corrected z-score of 0.193.
Work on UUGUUUGCAGGUUCUACUU against DDX19B yielded a seed-corrected z-score of -0.121.
Sequence UUUUCAUAGAGGAUGAUCU against CRYBB2 has a seed-corrected z-score of 1.03.
UUAGUGUGAAUAGUGAUUU against PODXL showed a seed-corrected z-score of 0.827.
For UUUUAGAAAGUUCAUGUCC against CD69, the seed-corrected z-score was 0.737.
Work on AUAGGUGUCCUUCAGGUCC against MYL5 yielded a seed-corrected z-score of -0.00285.
AAAUCGAUAAUCACUUAGG against ZNHIT6 gave a seed-corrected z-score of 0.142.
In the case of UAUUUGAAGCUCCAGGGUG against FBXL15, the seed-corrected z-score is reported as 0.429.
UCUUGUCGUAGUUCGUGGG against DUS3L gave a seed-corrected z-score of -2.02.
In the case of AUCUGCUUAAUCUUUACAC against OR51F2, the seed-corrected z-score is reported as -2.93.
UUUGUUGGGUCUAAGAUUG against RAB23 gave a seed-corrected z-score of -0.849.
UCGUCUAAAAUGACUAACG against SACS gave a seed-corrected z-score of 0.485.
For UAGUAUCAAAUAUCCAGAC against TMEM60, the seed-corrected z-score was 0.0266.
Work on UUAUCAAUUAGAGGAUAAC against B3GALNT1 yielded a seed-corrected z-score of 0.214.
AAAGGAAAAACCUAUUUUC against LOC728254 showed a seed-corrected z-score of 0.573.
For UCCAUUGAUAGAACCAUCU against HFE2, the seed-corrected z-score was -0.476.
With UUGGUCAUAGAGGUCGUCC against LSR the seed-corrected z-score was -1.71.
For UUCCGAGUUGCAGAGGUCU against SLURP1, the seed-corrected z-score was -0.177.
Sequence UUCAUGGUAGGAAAGGUCU against DXO has a seed-corrected z-score of 1.33.
Sequence UUCCUGCUUGCCUCUAUGG against USP17L9P has a seed-corrected z-score of -0.281.
For UACAGAAUGGUUGUCUUGC against ARF4, the seed-corrected z-score was 0.573.
For UAAGCAGCUUGUAUUGCUC against KIAA0513, the seed-corrected z-score was 0.461.
UCAGGAUGAUGUGUGGGAU against KRTAP5-11 showed a seed-corrected z-score of -1.11.
Sequence AUCCUUGAAAGCCUCAUAC against XPR1 has a seed-corrected z-score of 0.211.
With UCUACUUCUGUGGAUACUC against TALDO1 the seed-corrected z-score was 0.332.
